The nature of assay [1]: Nuclear factor erythroid 2-related factor 2/antioxidant responsive element (Nrf2/ARE) small molecule agonists: qHTS cell viability counter screen in human keratinocytes (AID 1919968; active means well fitted curve in the direction sought with a large enough effect in the repeat runs; an effect the other way counts as inactive or inconclusive; further: nearly all actives have a fitted effect of over 55% in size). The gist of the method:
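Parallel cytotoxicity read: KeratinoSens HaCaT cells, compound treatment 23 h, viability by CellTiter-Fluor fluorescence 1 h post-reagent.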
For orientation: qHTS replaces the single test concentration by a dilution series.

Assay [2] can be described thus: Nuclear factor erythroid 2-related factor 2/antioxidant responsive element (Nrf2/ARE) small molecule agonists: luciferase reporter gene qHTS assay in human keratinocytes (AID 1919969). Further: nearly all actives have a fitted effect of over 35% in size. Further: potency means the concentration at half of the fitted maximal effect.
The target of assay [3] is Gonadotropin-releasing hormone receptor (Homo sapiens) (UniProt P30968). The experiment in a line: Human gonadotropin-releasing hormone receptor (GnRHR) small molecule agonists, calcium flux assay in GnRHR-HEK293 cells (AID 1920063). Further: nearly all actives have a fitted effect of over 35% in size. The gist of the method: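 Calcium flux, agonist mode, human GnRHR stably integrated in HEK293; dye 1 h at 37 C before compound; Ex/Em=480/540 kinetic read, 3 min; 15 concentrations, triplicate.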

For assay [4], the target named is KiSS-1 receptor (Homo sapiens) (UniProt Q969F8). The assay can be described thus: Human kisspeptin (KISS1R) small molecule agonists, calcium flux assay in KISS1R-HEK293 cells (AID 1920064; active means well fitted curve in the direction sought with a large enough effect in the repeat runs; an effect the other way counts as inactive or inconclusive). A digest of the protocol: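 Triplicate 15-concentration series were applied to dye-loaded human KISS1R HEK293 cells, and agonist-evoked calcium fluorescence was captured for 3 min.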

Assay [5] in a line: G protein-coupled receptor (GPCR) small molecule agonists, calcium flux assay: HEK293 wild type cell line counter screen (AID 1920065). A digest of the protocol: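 Non-specific calcium responders were flagged by adding DMSO-dissolved compounds to dye-loaded cells and reading 480/540 nm fluorescence each second for 3 min; ATP served as positive control.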
In general terms: Calcium flux is commonly read through the fluorescence of an indicator in the cells.

Assay [6] can be described thus: p53 small molecule agonists, cell-based qHTS assay with human liver microsomes (AID 1963577).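 Further: p53 response element beta-lactamase reporter cells with liver microsomes plus NADPH.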 The gist of the method:
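Metabolically competent format: test substances, human liver microsomes and NADPH (both 0.5 mg/mL final) incubated with p53RE-bla cells 16 h at 37 C. Beta-lactamase reporter signal then quantified by fluorescence.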

Assay [7] in a line: p53 small molecule agonists, cell-based qHTS assay with rat liver microsomes (AID 1963578). A digest of the protocol:
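Each plate received p53RE-bla cells, then compound, then rat liver microsomes and NADPH (both 0.5 mg/mL final). Plates were held 16 h at 37 C, and beta-lactamase activity was detected with LiveBLAzer over 2 h.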

Assay [8] in a line: p53 small molecule agonists, cell-based qHTS assay with human liver microsomes: qHTS cell viability counter screen (AID 1963579). Further: nearly all actives have a fitted effect of over 45% in size. A digest of the protocol:
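Tox21 library compounds, delivered from DMSO stocks, were tested on p53RE-bla cells together with 0.5 mg/mL human liver microsomes and 0.5 mg/mL NADPH (final) over 16 h at 37 C; CellTiter-Glo luminescence served as the cytotoxicity measure.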

A short description of assay [9]: p53 small molecule agonists, cell-based qHTS assay with rat liver microsomes: qHTS cell viability counter screen (AID 1963580). Further: nearly all actives have a fitted effect of over 45% in size. A digest of the protocol:
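Cytotoxicity counter screen: intracellular ATP read by CellTiter-Glo luminescence in the p53 reporter wells. HCT-116 p53RE-bla cells were treated for 16 h at 37 C alongside rat liver microsomes and NADPH, each 0.5 mg/mL final.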

Assay [10] is described as follows: p53 small molecule agonists, cell-based qHTS assay: qHTS cell viability counter screen (AID 1963581). Further: nearly all actives have a fitted effect of over 45% in size. The gist of the method:
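Multiplexed with the reporter read, a CellTiter-Glo step (30 min, room temperature) gauges ATP-based viability of HCT-116 p53RE-bla cells after 16 h compound incubation at 37 C.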

The target of assay [11] is 5-hydroxytryptamine receptor 2A (Homo sapiens) (UniProt P28223). The experiment in a line: 5-hydroxytryptamine receptor 2A (HTR2A) small molecule antagonists, cell-based qHTS assay (AID 1963586). Further: nearly all actives have a fitted effect of over 45% in size. Further: potency means the concentration at half of the fitted maximal effect. A digest of the protocol: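 CHO cells stably expressing human HTR2A were plated for 18 h at 37 C, then loaded with calcium dye for 1 h. Compounds were preincubated 5 min at room temperature before DOI (4 nM solution) was added. Kinetic fluorescence was read for 3 min.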

Assay [12] has the same target. The experiment in a line: 5-hydroxytryptamine receptor 2A (HTR2A) small molecule agonists, cell-based qHTS assay (AID 1963587). Further: nearly all actives have a fitted effect of over 30% in size. The gist of the method: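 Kinetic calcium-flux fluorescence (2 min, 1 sec intervals) after compound addition in agonist mode. HTR2A-CHO cells were cultured 18 h, then dye-loaded 1 h at 37 C.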
Assay [13] has as its target Muscarinic acetylcholine receptor M1 (Homo sapiens) (UniProt P11229). The assay can be described thus: Cholinergic receptor muscarinic 1 (CHRM1) small molecule agonists, cell-based qHTS assay (AID 1963589). Further: nearly all actives have a fitted effect of over 35% in size. A digest of the protocol: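 qHTS, 15-point titration, 3 independent runs: compounds pin-transferred onto dye-loaded CHRM1-CHO cells (human M1), calcium fluorescence followed every second to detect agonism.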

The nature of assay [14]: cAMP Responsive Elements (CRE) small molecule agonists, cell-based qHTS assay (AID 1963590). A digest of the protocol: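 Quantitative HTS for CRE agonists: HEK 293T CRE-bla cells, overnight plating, 3 h compound incubation at 37 C/5% CO2, then 2 h room-temperature LiveBLAzer B/G FRET substrate loading.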
Assay [15] can be described thus: cAMP Responsive Elements (CRE) small molecule antagonists, cell-based qHTS assay (AID 1963591; active means well fitted inhibition curve with a large enough effect in the signal ratio in the repeat runs, not every such curve was filed as active; the % refers to the signal ratio). The gist of the method: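 Fluorescence intensity from cleaved LiveBLAzer B/G substrate (2 h, room temperature) quantified CRE-bla activity in HEK 293T cells exposed 3 h to compound with 0.25 uM final NKH477.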
The target in assay [16] is Beta-2 adrenergic receptor (Homo sapiens) (UniProt P07550). The assay can be described thus: Adrenergic beta2 receptor (ADRB2) small molecule antagonists, cell-based qHTS assay (AID 1963592). Further: series mostly up to about 92 µM; nearly all actives have a fitted effect of over 50% in size. A digest of the protocol: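 Assay format: CHO-ADRB2 cells, 18-20hr seeding at 37C/5% CO2, then compound plus 1nM isoproterenol agonist mix for 0.5hr RT. Homogeneous time-resolved fluorescence cAMP detection after 1hr, expressed as 665/615 nm ratio.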

The target in assay [17] is D(2) dopamine receptor (Homo sapiens) (UniProt P14416). The assay can be described thus: Dopamine D2 receptor (DRD2) small molecule agonists, cell-based qHTS assay (AID 1963594). Further: nearly all actives have a fitted effect of over 35% in size. The gist of the method:
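cAMP accumulation in DRD2-HEK293 cells measured by HTRF after 1 h detection; compounds added 10 min before NKH477 (200nM […]) forskolin-analogue stimulation, 30 min at room temperature, with Ro20-1724 present at 0.1 mM final.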

The target is the same in assay [18]. The assay can be described thus: Dopamine D2 receptor (DRD2) small molecule antagonists, cell-based qHTS assay (AID 1963595; active means well fitted inhibition curve with a large enough effect in the signal ratio in the repeat runs, with a control signal flat; the % refers to the signal ratio). A digest of the protocol:
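Antagonism was scored as restored cAMP in HEK293-DRD2 cells. These cells were stimulated with 200 nM NKH477 and 12 nM quinpirole for 30 min at room temperature, in the presence of 0.1 mM Ro20-1724.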

Drawing on PubChem BioAssay (Tox21), this text covers Potency and outcome for 7 compounds.

A number with no mark means an inactive call. Records with an inconclusive call do not appear. Activity calls are given as the source filed them. Unless noted, the call rests on the fitted dose curve.

Chain of Gonadotropin-releasing hormone receptor (Homo sapiens) (P30968 whole entry, looked up): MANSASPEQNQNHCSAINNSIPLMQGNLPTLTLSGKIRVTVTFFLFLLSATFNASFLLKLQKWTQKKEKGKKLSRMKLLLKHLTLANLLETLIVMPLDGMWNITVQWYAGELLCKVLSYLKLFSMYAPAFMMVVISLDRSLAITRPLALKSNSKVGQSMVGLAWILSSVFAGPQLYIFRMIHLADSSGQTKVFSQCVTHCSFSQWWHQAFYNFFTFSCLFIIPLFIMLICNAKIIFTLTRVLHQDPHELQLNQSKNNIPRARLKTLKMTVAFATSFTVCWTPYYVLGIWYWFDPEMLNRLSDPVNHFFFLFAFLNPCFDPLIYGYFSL
Chain of 5-hydroxytryptamine receptor 2A (Homo sapiens) (P28223 whole entry, looked up): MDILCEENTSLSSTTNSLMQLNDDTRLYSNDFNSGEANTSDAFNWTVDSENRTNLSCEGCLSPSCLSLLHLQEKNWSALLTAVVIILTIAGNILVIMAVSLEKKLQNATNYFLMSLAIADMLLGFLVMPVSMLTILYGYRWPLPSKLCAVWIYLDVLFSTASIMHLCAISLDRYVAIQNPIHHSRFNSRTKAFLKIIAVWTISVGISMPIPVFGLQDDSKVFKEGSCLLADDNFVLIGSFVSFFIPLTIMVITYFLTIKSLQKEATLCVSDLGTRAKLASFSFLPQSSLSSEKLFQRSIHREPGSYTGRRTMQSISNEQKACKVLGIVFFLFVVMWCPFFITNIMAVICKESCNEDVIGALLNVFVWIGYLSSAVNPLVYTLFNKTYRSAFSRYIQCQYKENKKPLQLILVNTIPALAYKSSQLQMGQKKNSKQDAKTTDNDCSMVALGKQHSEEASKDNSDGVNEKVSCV
Chain of Beta-2 adrenergic receptor (Homo sapiens) (P07550 whole entry, looked up): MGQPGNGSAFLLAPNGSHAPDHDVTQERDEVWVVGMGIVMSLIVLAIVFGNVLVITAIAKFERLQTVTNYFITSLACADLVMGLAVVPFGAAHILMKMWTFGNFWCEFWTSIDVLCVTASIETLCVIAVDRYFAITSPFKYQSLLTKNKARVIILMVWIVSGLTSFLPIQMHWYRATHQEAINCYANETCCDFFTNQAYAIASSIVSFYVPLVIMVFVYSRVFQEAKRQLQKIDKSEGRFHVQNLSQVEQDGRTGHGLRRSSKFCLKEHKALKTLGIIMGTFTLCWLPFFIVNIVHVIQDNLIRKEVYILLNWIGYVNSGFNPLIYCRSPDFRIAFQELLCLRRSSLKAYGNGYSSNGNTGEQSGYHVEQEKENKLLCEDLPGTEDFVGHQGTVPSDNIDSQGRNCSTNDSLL
Chain of D(2) dopamine receptor (Homo sapiens) (P14416 whole entry, looked up): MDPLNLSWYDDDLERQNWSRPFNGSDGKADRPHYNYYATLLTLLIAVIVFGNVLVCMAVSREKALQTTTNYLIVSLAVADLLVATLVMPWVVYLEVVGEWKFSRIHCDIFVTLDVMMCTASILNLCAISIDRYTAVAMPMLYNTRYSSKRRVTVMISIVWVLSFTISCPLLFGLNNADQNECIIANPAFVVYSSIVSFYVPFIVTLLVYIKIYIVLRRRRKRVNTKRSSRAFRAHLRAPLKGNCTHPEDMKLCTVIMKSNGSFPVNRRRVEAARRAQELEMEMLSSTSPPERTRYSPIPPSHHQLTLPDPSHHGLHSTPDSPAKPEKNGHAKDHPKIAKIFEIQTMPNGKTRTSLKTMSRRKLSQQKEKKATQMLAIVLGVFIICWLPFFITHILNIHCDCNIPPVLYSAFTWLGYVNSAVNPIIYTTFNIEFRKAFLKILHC
Chain of Muscarinic acetylcholine receptor M1 (Homo sapiens) (P11229 whole entry, looked up): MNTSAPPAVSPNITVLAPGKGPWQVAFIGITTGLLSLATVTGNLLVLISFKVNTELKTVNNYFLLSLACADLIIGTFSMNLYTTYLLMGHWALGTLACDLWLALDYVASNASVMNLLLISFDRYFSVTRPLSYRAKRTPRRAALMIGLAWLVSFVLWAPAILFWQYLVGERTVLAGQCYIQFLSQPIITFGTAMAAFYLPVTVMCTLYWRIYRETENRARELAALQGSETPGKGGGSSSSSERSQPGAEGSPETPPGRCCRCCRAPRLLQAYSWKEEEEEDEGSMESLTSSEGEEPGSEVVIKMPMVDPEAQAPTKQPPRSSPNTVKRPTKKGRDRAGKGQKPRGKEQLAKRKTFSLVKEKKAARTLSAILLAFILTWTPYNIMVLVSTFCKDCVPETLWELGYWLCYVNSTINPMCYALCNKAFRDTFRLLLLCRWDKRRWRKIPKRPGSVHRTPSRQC
Chain of KiSS-1 receptor (Homo sapiens) (Q969F8 whole entry, looked up): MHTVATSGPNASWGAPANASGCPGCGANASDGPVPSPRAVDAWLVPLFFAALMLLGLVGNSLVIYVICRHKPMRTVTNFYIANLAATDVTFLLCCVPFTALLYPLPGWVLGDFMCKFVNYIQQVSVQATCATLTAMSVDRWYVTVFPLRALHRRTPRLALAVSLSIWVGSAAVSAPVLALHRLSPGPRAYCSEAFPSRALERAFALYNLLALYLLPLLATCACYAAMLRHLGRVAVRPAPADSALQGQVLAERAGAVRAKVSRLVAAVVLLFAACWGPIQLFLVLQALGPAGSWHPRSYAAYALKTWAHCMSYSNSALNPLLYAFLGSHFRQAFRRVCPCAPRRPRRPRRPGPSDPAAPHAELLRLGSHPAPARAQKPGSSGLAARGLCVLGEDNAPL

Take `Cc1c(C)c([N+](=O)[O-])c(C(C)(C)C)c([N+](=O)[O-])c1C`: the Potency result in assay [1], in [2], in assay [3], in assay [6], in [7] and in [8] was “inactive” each time. Also, the Potency result in assay [9], in assay [10], in assay [11], in [12], in [13] and in assay [14] was “inactive” each time. Further, the Potency result in assay [15], in assay [16], in [17] and in [18] was “inactive” in each case. The result in assay [4] and in [5] was inactive.
Turning to `CCC(C)COC(=O)CC(C)C` (stereo not given), the Potency entry in assay [1], in [2], in [3], in assay [6], in assay [7] and in assay [8] was “inactive” in each case. Also, the Potency result in [9], in assay [10], in assay [11], in assay [12], in [13] and in assay [16] was “inactive” each time. Besides, the Potency result in assay [17] and in assay [18] was “inactive” each time. Moreover, the outcome in assay [4] and in [5] was inactive.
`C=CC/C=C/C`: the Potency result in assay [1], in assay [2], in assay [3], in [6], in assay [7] and in [8] was “inactive” throughout. The Potency entry in assay [9], in assay [10], in assay [11], in assay [12], in [13] and in assay [14] was “inactive” throughout. Further, the Potency result in assay [15], in assay [16] and in assay [18] was “inactive” each time. The result in assay [4] and in assay [5] was inactive.
For the compound `Cc1cc(SC2=C(O)C[C@@](CCc3ccc(N)cc3)(C(C)C)OC2=O)c(C(C)(C)C)cc1CO`, the Potency entry in assay [1], in [2], in assay [3], in [6], in assay [7] and in [8] was “inactive” each time. The Potency entry in [9], in assay [10], in assay [11], in assay [12], in assay [13] and in [16] was “inactive” each time. For the same compound, the Potency result in [17] and in [18] was “inactive” each time. Besides, the outcome in [4] and in assay [5] was inactive.
On to `O=C(OCC1CO1)C1CCCCC1C(=O)OCC1CO1` (stereo not given), for which the Potency entry in [1], in assay [3], in [6], in [7], in assay [8] and in [9] was “inactive” in each case. For the same compound, the Potency entry in [10], in [11], in assay [12], in [13], in assay [16] and in [17] was “inactive” throughout. For the same compound, the Potency entry in assay [18] is “inactive”. Besides, the Potency in [2] was 68.7 µM (active). Moreover, the outcome in assay [4] and in assay [5] was inactive.
In the case of `COC(=O)C1=C(C)NC(C)=C(C(=O)OCCN2CCN(C(c3ccccc3)c3ccccc3)CC2)C1c1cccc([N+](=O)[O-])c1` (stereo not given), the Potency result in assay [1], in assay [2], in [3], in [6], in assay [7] and in assay [8] was “inactive” in each case. Besides, the Potency result in assay [9], in assay [10], in [12], in assay [13], in assay [15] and in assay [16] was “inactive” throughout. In addition, the Potency entry in assay [18] was “inactive”. The outcome in [4] and in assay [5] was inactive. For the same compound, the Potency in assay [11] was 8.18 µM (active).
In the case of `CCOC(=O)Nc1ccc(NCc2ccc(F)cc2)nc1N`, the Potency entry in assay [1], in assay [2], in assay [3], in assay [6], in [7] and in assay [8] was “inactive” in each case. The Potency entry in [9], in assay [10], in assay [11], in assay [12], in assay [13] and in assay [14] was “inactive” in each case. The Potency entry in assay [16] and in assay [18] was “inactive” each time. For the same compound, the outcome in assay [4] and in [5] was inactive.
